# PubChem BioAssay AID1159580 (chemical genetic matrix, 2015)
# The campaign covered roughly 5,500 compounds. About 2,000 (36%) were called active. Another 18% or so got no clear call; they are omitted. This is one part of the list. Values without a mark were called inactive. No stated cut-off is given here; in the data, active means normalized growth mostly below about 0.91 (no sharp cut-off); inconclusive means no clear call, values can overlap the other calls; inactive means mostly above about 0.92.
# Assay: chemical genetic growth profiling, strain panel (AID 1159580);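 further: tested at 20 µM; growth read once vehicle control cultures reached saturation at 30 °C; 1 = growth at the plate median or of vehicle wells; lower values mean less growth of the strain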
# Conditions: S. cerevisiae deletion strains, growth OD
# [1] = locus YAL013W, strain DEP1, hits give low values
# [2] = locus YBR229C, strain ROT2, hits give low values
# [3] = locus YDL101C, strain DUN1, hits give low values
# [4] = locus YDR150W, strain NUM1, hits give low values
# [5] = locus YEL061C, strain CIN8, hits give low values
# [6] = locus YGR078C, strain PAC10, hits give low values
# [7] = locus YHR030C, strain SLT2, hits give low values
# [8] = locus YHR087W, strain rtc3, hits give low values
# [9] = locus YJR043C, strain POL32, hits give low values
# [10] = locus YJR075W, strain HOC1, hits give low values
# [11] = locus YKL190W, strain CNB1, hits give low values
# [12] = locus YLR039C, strain RIC1, hits give low values
# [13] = locus YLR058C, strain SHM2 (second series), hits give low values
# [14] = locus YLR085C, strain ARP6, hits give low values
# [15] = locus YLR262C, strain YPT6, hits give low values
# [16] = locus YML094W, strain GIM5, hits give low values
# [17] = locus YMR219W, strain ESC1, hits give low values
# [18] = locus YNL153C, strain GIM3, hits give low values
# [19] = locus YNL298W, strain CLA4 (second series), hits give low values
# [20] = locus YNL322C, strain KRE1, hits give low values
# [21] = locus YNR030W, strain Alg12, hits give low values
# [22] = locus YPL055C, strain LGE1, hits give low values
# [23] = locus YPL241C, strain CIN2, hits give low values
# [24] = locus YPR135W, strain CTF4, hits give low values
smiles,measurement,setting,value
Cc1[nH]n(C)c(=O)c1N=Nc1ccc(Cl)cc1,normalized growth,[1],0.892 (active)
same,normalized growth,[2],0.886 (active)
same,normalized growth,"locus YCL061C, strain MRC1, hits give low values",0.864 (active)
same,normalized growth,[3],0.82 (active)
same,normalized growth,[4],0.835
same,normalized growth,[5],0.598 (active)
same,normalized growth,[6],0.906 (active)
same,normalized growth,"locus YGR229C, strain SMI1, hits give low values",0.979
same,normalized growth,[7],0.143 (active)
same,normalized growth,[8],0.926
same,normalized growth,"locus YJL187C, strain SWE1, hits give low values",0.875 (active)
same,normalized growth,[9],0.945
same,normalized growth,[10],0.912
same,normalized growth,[11],0.915 (active)
same,normalized growth,[12],0.342 (active)
same,normalized growth,[13],0.912 (active)
same,normalized growth,[14],0.115 (active)
same,normalized growth,[15],0.393 (active)
same,normalized growth,[16],0.764 (active)
same,normalized growth,[17],0.924 (active)
same,normalized growth,"locus YNL128W, strain TEP1, hits give low values",0.965
same,normalized growth,[18],0.894 (active)
same,normalized growth,[19],0.689 (active)
same,normalized growth,[20],0.96
same,normalized growth,[21],0.881 (active)
same,normalized growth,[22],0.78
same,normalized growth,[23],0.753 (active)
same,normalized growth,[24],0.242 (active)
Cc1ccc(N=Nc2c(C)[nH]n(C)c2=O)cc1,normalized growth,[1],0.931 (active)
same,normalized growth,[2],0.921 (active)
same,normalized growth,[3],0.918
same,normalized growth,"locus YDL134C, strain PPH21, hits give low values",0.886 (active)
same,normalized growth,[4],0.92
same,normalized growth,[5],0.839 (active)
same,normalized growth,[6],0.959
same,normalized growth,[7],0.433 (active)
same,normalized growth,[8],0.974
same,normalized growth,[9],0.896 (active)
same,normalized growth,[10],0.969
same,normalized growth,[11],0.946
same,normalized growth,[12],0.332 (active)
same,normalized growth,[13],0.955
same,normalized growth,[14],0.407 (active)
same,normalized growth,[15],0.352 (active)
same,normalized growth,[16],0.822 (active)
same,normalized growth,[17],0.964
same,normalized growth,[18],0.945
same,normalized growth,[19],0.87
same,normalized growth,[20],0.991
same,normalized growth,[21],0.897
same,normalized growth,[22],0.847
same,normalized growth,[23],0.82 (active)
same,normalized growth,[24],0.431 (active)
